Experimental data as given in the supplement of paper PMC3334620.
Over roughly 33,000 sequences, “E-score (-0.5 to 0.5)” has its median near -0.016; the highest 2% begin near 0.31. Shown is part of a subset that was picked to be rich in the highest values.

target: Cst6 (UniProt P40535); assay: PBM E-score (8-mer binding enrichment) (E-score (-0.5 to 0.5)); higher = stronger / more preferred TF binding; conditions: protein concentration: 200 nM; construct: GST-DNA-binding domain
Procedure: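 Universal 'all 10-mer' protein binding microarrays (Agilent AMADID 015681) probed with GST-tagged S. cerevisiae TFs (full-length or DBD) made by in vitro transcription/translation (PURExpress), about 100-200 nM. Bound TF was detected with fluorescent anti-GST. Each ungapped 8-mer (which stands for itself and its reverse complement) is scored by the PBM enrichment score (E-score), a modified Wilcoxon-Mann-Whitney statistic from -0.5 to +0.5, computed with the Universal PBM Analysis Suite. Scale: above 0.35 generally sequence-specific binding.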

Chain of UniProt P40535 (P40535 whole entry, the tested form may be a part): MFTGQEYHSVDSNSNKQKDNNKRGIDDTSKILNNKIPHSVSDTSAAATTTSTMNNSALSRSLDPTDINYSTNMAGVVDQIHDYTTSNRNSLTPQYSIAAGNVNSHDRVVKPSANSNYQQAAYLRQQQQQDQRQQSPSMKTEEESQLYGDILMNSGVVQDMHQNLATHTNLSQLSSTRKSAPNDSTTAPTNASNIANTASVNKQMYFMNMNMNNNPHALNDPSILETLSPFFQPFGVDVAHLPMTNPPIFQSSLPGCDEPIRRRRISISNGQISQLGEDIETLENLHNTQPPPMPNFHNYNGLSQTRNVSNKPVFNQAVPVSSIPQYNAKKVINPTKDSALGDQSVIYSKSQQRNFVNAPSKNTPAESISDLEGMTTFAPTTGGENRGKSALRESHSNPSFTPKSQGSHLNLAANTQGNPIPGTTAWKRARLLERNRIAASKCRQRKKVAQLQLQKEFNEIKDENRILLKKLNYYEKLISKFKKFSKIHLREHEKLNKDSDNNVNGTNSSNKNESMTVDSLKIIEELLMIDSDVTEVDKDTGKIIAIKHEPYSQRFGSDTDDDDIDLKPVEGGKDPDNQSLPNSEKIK

Sequence	PBM E-score
GCAATGAC	0.3
TGAGCTCA	0.374
AATTTACG	0.296
GGCCCTCA	-0.266
AGACAAAT	0.159
CACGTCAA	0.366
CGTCATCC	0.473
CTCTATTA	0.0287
CTTAATGC	0.142
GGACGGCA	0.25
CGCTTCGC	-0.0922
ACACGTAA	0.366
AGGTCAAT	0.0479
ACGCGGCG	0.363
AGTATATG	0.111
AAATGATA	0.304
ATTCTTAG	0.0174
ATGTAATC	0.299
CATATATC	0.121
CTCATGAA	0.158
AACGTTAC	0.137
ATATACAT	0.16
GTACGCAA	0.0898

Sequence	PBM E-score
GCAGCCCC	-0.349
CTCATCAC	0.146
ACGCGATG	0.122
AGTGACAC	0.274
CAAACTAG	-0.195
CTTCCTGA	0.112
ATGATATA	0.31
GCCGCACC	0.226
GCACCAAA	0.0915
AGACGAAA	0.134
GTTGCCGA	0.0213
CCGGCGTC	-0.0641
AATATTGC	0.257
ATACCATC	0.00666
CTGCGTCA	0.428
AAAGATGT	0.13
ATATTTAC	0.175
AGGGACGA	0.0201
ACATCAAG	0.207
GACGTAAA	0.374
ATTGCGTA	0.415
ATCCAATA	0.222
CAACACGG	0.0445

Sequence	PBM E-score
ACCAAACA	0.277
ACTGCAGA	-0.0111
ATTTTACC	0.264
CATCCTAC	-0.0877
CATGCATG	0.0335
ACGCAATA	0.349
CATAAGCA	-0.0945
TCCTTGAA	-0.0366
ACAATGGG	0.0198
ACCCGACT	-0.16
TCGTATCA	0.127
GTCATGAA	0.268
CCGGCGTA	-0.134
CAGTGCAA	0.0823
TGTCATAA	0.323
ACGCGGCT	0.248
AGCCGTGC	0.24
CAGTTGGC	-0.175
CACGGCGA	0.21
AATGACAT	0.422
AGGTCATA	0.168
GTCACTCA	0.315
AATCCCTC	-0.0193

Sequence	PBM E-score
AAATATGA	0.239
AGAAATCG	-0.0866
ATCATTAA	0.28
CAATAGGA	-0.0291
GTGATGCA	0.383
AATCGTCC	-0.00977
CCCGTCAG	-0.282
AGAGCGGA	-0.0178
CAGATAAA	0.051
AGGTTCCA	-0.124
GCGTAACA	0.195
ATCATTGC	0.188
TCGCGACA	-0.202
GCGTCACA	0.417
ATCACCGA	0.212
ACCGCAGG	-0.104
ATCCCAGG	-0.234
ATGACGTA	0.498
TCTTGCCA	-0.0736
CGTGACCA	-0.0809
TCGGAAAA	0.113
AGGATCAG	-0.266
CTCACCTC	0.0122

Sequence	PBM E-score
CGTCTATA	-0.0233
AAATCATA	0.275
CATCATCC	0.345
CCTGACGC	-0.0402
CATAATAG	0.202
ATAAGAAT	0.253
CGTAAAGA	0.167
CGATGAGA	-0.048
TAACTACA	0.0421
ATAACGTA	0.398
AGTCATGA	0.124
ATTACGTA	0.49
CATTTCCA	0.143
AAAGGCAC	0.189
TGGTGACA	0.378
CTCCCTGC	-0.218
CATAGTTC	0.0666
CATGATGA	0.342
ATCAAATG	0.0892
